# Assay results taken from PubChem BioAssay (NCI).
# The panel holds about 79,000 compounds, 15% with a hit somewhere; the sample as a whole holds those more often. The source made the active and inactive calls. Rule as the data show it: active = growth inhibition above about 70%; inactive = the rest.
# Test: NCI Yeast Anticancer Drug Screen. Data for the mlh1 rad18 strain (AID 175)
# Settings: S. cerevisiae mlh1 rad18 strain growth inhibition; at 50.0 µM; active compounds read high
# How it was run: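 Yeast w/ defined DNA-repair lesions; compound exposure; growth vs vehicle controls → % inhibition.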
row,SMILES,growth inhibition
1,OC1C(OCc2ccccc2)OC(COCc2ccccc2)C(OC2OC(COCc3ccccc3)C(OCc3ccccc3)C(OCc3ccccc3)C2OCc2ccccc2)C1OCc1ccccc1 (stereo not given),-3.6% (inactive)
2,Nc1nc2c(-c3ccc([N+](=O)[O-])cc3)nnn2c2cccc(Cl)c12,-14.7% (inactive)
3,C[C@H](CCC(=O)NCCS(=O)(=O)O)[C@H]1CC[C@H]2[C@@H]3CC[C@@H]4C[C@H](O)CC[C@]4(C)[C@H]3CC[C@]12C,14.8% (inactive)
4,Cc1cc2nc(/N=C/c3nc(O)c(C)[nH]3)[nH]c2cc1C,56% (inactive)
5,OCC1OC2OC(c3ccccc3)(c3ccc(OCc4ccccc4)nc3OCc3ccccc3)OC2C1O (stereo not given),2.8% (inactive)
6,CCOC(=O)C(=CN1C/C(=C/C(C)=C/c2ccccc2)SC1=S)C(=O)OCC,4.85% (inactive)
7,COC(=O)/C=C\C1(CC(C)C)N=C(c2ccccc2)OC1=O (stereo not given),26.8% (inactive)
8,S=c1[nH]c2ccccc2n2cccc12,19.2% (inactive)
9,C=CCN(CC=C)c1ccccc1,34.4% (inactive)
10,COC(=O)c1ccc([N+](=O)[O-])cc1C(=O)OC,-3.2% (inactive)
11,CCCOC(=O)c1ccccc1C(=O)OC1CCCCC1,-8.65% (inactive)
12,Cc1nn(-c2nc(-c3ccc(Br)cc3)cs2)c(C)c1C,3.45% (inactive)
13,O=C(O)CC1CCCNC1 (stereo not given),-16.3% (inactive)
14,CC(=O)CC(=O)NC(C)(C)CC(C)(C)C,-9.55% (inactive)
15,CC(CO)(NC(=O)c1ccccc1)C(=O)O (stereo not given),23.4% (inactive)
16,FC(F)(F)C(F)(F)C(F)(F)C(F)(F)C(F)(F)C(F)(F)C(F)(F)c1noc(C(F)(F)C(F)(F)C(F)(F)C(F)(F)C(F)(F)C(F)(F)C(F)(F)F)n1,17.4% (inactive)
17,CC(=O)N1C(NN(C)C)CCN1c1ccccc1 (stereo not given),2.95% (inactive)
18,C=CCN(CC=C)C(=O)Nc1cccc2c(NC(=O)N(CC=C)CC=C)cccc12,-23.4% (inactive)
19,[CH2+][B-]1(C)n2cc(Br)c[n+]2[B-](C)(C)[n+]2cc(Br)cn21,22.6% (inactive)
20,CN(C)CCCN1c2ccccc2Sc2ccc3ccccc3c21,14.8% (inactive)

row,SMILES,growth inhibition
1,Cn1c2c(c3ccccc31)CCCC2,5.35% (inactive)
2,CC(C)=C1CCC(CN2CCCC2)C1=O (stereo not given),23.6% (inactive)
3,COc1ccc2c(c1)c1c3c(ccc4ncn2c43)N(CCN(C)C)CCN=1,-37.6% (inactive)
4,O=C(NN1C(=O)CSC1c1ccc(F)cc1)c1ccncc1 (stereo not given),11.8% (inactive)
5,CCOC(=O)NC(Nc1ccc(F)cc1F)(C(F)(F)F)C(F)(F)F,1.4% (inactive)
6,CCN(CC)CC1CCCCCCCCCCC1=O (stereo not given),-28.9% (inactive)
7,O=C(CC(O)(C(F)(F)F)C(F)(F)F)c1cccc(S(=O)(=O)N2CCOCC2)c1,22.8% (inactive)
8,CC(=O)Nc1cc2c(cc1Br)-c1ccccc1C2=O,-2.15% (inactive)
9,CCN1C(=NCCO)NS(=O)(=O)c2ccccc21,0.35% (inactive)
10,O=C(CCCCCC(=O)CC(=O)CCc1ccccc1)CC(=O)CCc1ccccc1,56.6% (inactive)
11,NC(N)=N/N=C/C(=N\N=C(N)N)C(O)CO (stereo not given),-9.1% (inactive)
12,S=C(Nc1ccccc1)Nc1nc(-c2ccccc2)c(N=Nc2ccc(Cl)cc2)s1,9.45% (inactive)
13,COc1cccc(C(Nc2nncs2)Nc2nncs2)c1,16.1% (inactive)
14,c1ccc(OCCSCCCCCCCCCCSCCOc2ccccc2)cc1,-24.5% (inactive)
15,Clc1ccc2nc(/C=C/c3ccccc3)cnc2c1,22.5% (inactive)
16,COc1ccc(C2C(C#N)=C(N)NC(=O)C2C(N)=O)cc1 (stereo not given),-19.4% (inactive)
17,O=C1/C(=C/c2ccccc2)CN(C(=O)CCN2CCOCC2)C/C1=C\c1ccccc1,86.8% (active)
18,CCN(CC)CCN1C(=O)c2c(c(-c3ccccc3)c3ccccc3c2-c2ccccc2)C1=O,28% (inactive)
19,CC(C)N(C(=O)C12C3C4C5(C(=O)O)C(C1C35I)C42C(=O)O)C(C)C (stereo not given),-4.1% (inactive)
20,CN(C1c2ccccc2Oc2ccccc21)S(=O)(=O)c1ccc([N+](=O)[O-])cc1,40.1% (inactive)
